Laboratory results published in PubChem BioAssay (EPA / NIEHS).
Calls of active or inactive are those of the source. The calls were made as follows: active = hit-call score of the fitted dose curve at least 0.9, where 1 is the maximum; inactive = score below 0.9.

Columns and labels:
Settings in all cases: mRNA level, 48 h; actives raise or lower the signal
[1] = read-out: Tumor necrosis factor receptor superfamily member 6 (Homo sapiens) (UniProt P25445); experiment: LTEA_HepaRG_FAS: Life Technologies and Expression Analysis (LTEA) Assay for Fas cell surface death receptor (FAS) using HepaRG (AID 2283447)
In short: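 FAS transcript level was measured by TaqMan qRT-PCR against three housekeeping genes after 48 h chemical exposure. Cells were HepaRG, 0.5% DMSO vehicle, with a top concentration of 100 uM and half-log dilutions over eight points, in duplicate.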

[2] = read-out: Fatty acid synthase (Homo sapiens) (UniProt P49327); experiment: LTEA_HepaRG_FASN: Life Technologies and Expression Analysis (LTEA) Assay for Fatty Acid Synthase (FASN) using HepaRG (AID 2283448)
In short: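 FASN transcript measured by TaqMan qRT-PCR, normalised to three housekeeping genes, after 48 h chemical exposure of HepaRG cells. Eight-point half-log series from 100 uM in 0.5% DMSO, duplicates; gain or loss fitted against vehicle.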

[3] = read-out: Cyclin Dependent Kinase Inhibitor 1A (CDKN1A), CDKN1A (gene 1026); experiment: LTEA_HepaRG_CDKN1A: Life Technologies and Expression Analysis (LTEA) Assay for Cyclin Dependent Kinase Inhibitor 1A (CDKN1A) using HepaRG (AID 2283450)
In short: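 Differentiated HepaRG cells in serum-free induction medium, exposed 48 h in duplicate to eight half-log concentrations up to 100 uM in 0.5% DMSO. mRNA measured by TaqMan qRT-PCR, normalized to ACTB, GAPDH, POLR2A; bidirectional fit versus DMSO.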

[4] = read-out: Cyclin D1 (CCND1), CCND1 (gene 595); experiment: LTEA_HepaRG_CCND1: Life Technologies and Expression Analysis (LTEA) Assay for Cyclin D1 (CCND1) using HepaRG (AID 2283451);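 as to AC50: TaqMan qRT-PCR transcript level normalised to ACTB GAPDH and POLR2A housekeeping genes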
In short: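 Differentiated HepaRG cells exposed 48 h in serum-free induction medium to eight half-log concentrations from 100 uM top, 0.5% DMSO, duplicates. CCND1 mRNA measured by Fluidigm TaqMan qRT-PCR, normalised to ACTB, GAPDH, POLR2A; bidirectional fit.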

[5] = read-out: catalase (CAT), CAT (gene 847); experiment: LTEA_HepaRG_CAT: Life Technologies and Expression Analysis (LTEA) Assay for catalase (CAT) using HepaRG (AID 2283452)
In short: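 Expression of CAT was quantified by TaqMan qRT-PCR with ACTB/GAPDH/POLR2A normalization after 48 h chemical exposure of HepaRG. Eight-point half-log series, top 100 uM, in 0.5% DMSO; gain or loss fitted against vehicle.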

[6] = read-out: flavin-containing dimethylaniline monooxygenases 3 (FMO3), FMO3 (gene 2328); experiment: LTEA_HepaRG_FMO3: Life Technologies and Expression Analysis (LTEA) Assay for flavin-containing dimethylaniline monooxygenases 3 (FMO3) using HepaRG (AID 2283453)
In short: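 FMO3 transcript quantified by TaqMan qRT-PCR against three housekeeping genes after 48 h chemical exposure of HepaRG cells. Eight-point half-log series, top 100 uM, 0.5% DMSO vehicle; phenobarbital 1mM induction control; up- or down-regulation fitted.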

[7] = read-out: Cytochrome P450 (CYP1A1), CYP1A1 (gene 1543); experiment: LTEA_HepaRG_CYP1A1: Life Technologies and Expression Analysis (LTEA) Assay for Cytochrome P450 (CYP1A1) using HepaRG (AID 2283454)
In short: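 Differentiated human HepaRG cells, after 48 h plating, exposed in duplicate for 48 h in serum-free induction medium to 8 half-log concentrations up to 100 uM in 0.5% DMSO. CYP1A1 mRNA by qRT-PCR, normalized to ACTB/GAPDH/POLR2A; bidirectional fit versus DMSO.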

[8] = read-out: CFLAR gene, CFLAR (gene 8837); experiment: LTEA_HepaRG_CFLAR: Life Technologies and Expression Analysis (LTEA) Assay for CFLAR gene using HepaRG (AID 2283455)
In short: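 Transcript level by qRT-PCR (normalized to ACTB, GAPDH and POLR2A) after 48 h chemical exposure of HepaRG cells, top concentration 100 uM with half-log steps, 0.5% DMSO vehicle, duplicates; fitted bidirectionally against DMSO baseline.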

[9] = read-out: Forkhead box O1 (FOXO1), FOXO1 (gene 2308); experiment: LTEA_HepaRG_FOXO1: Life Technologies and Expression Analysis (LTEA) Assay for Forkhead box O1 (FOXO1) using HepaRG (AID 2283456)
In short: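 FOXO1 transcript quantified by qRT-PCR after 48 h chemical exposure (top 100 uM, half-log steps, 0.5% DMSO) of HepaRG cells, housekeeping-normalized (ACTB/GAPDH/POLR2A). Changes fitted in both directions relative to vehicle.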

[10] = read-out: growth arrest and DNA damage 45 (GADD45A), GADD45A (gene 1647); experiment: LTEA_HepaRG_GADD45A: Life Technologies and Expression Analysis (LTEA) Assay for growth arrest and DNA damage 45 (GADD45A) using HepaRG (AID 2283458)
In short: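 GADD45A expression was measured by TaqMan qRT-PCR against three housekeeping genes (ACTB, GAPDH, POLR2A) after 48 h treatment of HepaRG cells. Eight-point half-log series up to 100 uM in 0.5% DMSO, run in duplicate.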

[11] = read-out: Forkhead box O3 (FOXO3), FOXO3 (gene 2309); experiment: LTEA_HepaRG_FOXO3: Life Technologies and Expression Analysis (LTEA) Assay for Forkhead box O3 (FOXO3) using HepaRG (AID 2283459)
In short: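 FOXO3 transcript measured by qRT-PCR (normalized to ACTB, GAPDH, POLR2A) after 48 h exposure of HepaRG cells in serum-free induction medium. Duplicates, eight half-log concentrations up to 100 uM, 0.5% DMSO; gain or loss fitted against DMSO.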

[12] = read-out: ABC Transporter (ABCB1), ABCB1 (gene 5243); experiment: LTEA_HepaRG_ABCB1: Life Technologies and Expression Analysis (LTEA) Assay for ABC Transporter (ABCB1) using HepaRG (AID 2283460)
In short: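 ABCB1 transcript level measured by TaqMan qRT-PCR against three housekeeping genes after 48 h chemical exposure of differentiated HepaRG cells. Top concentration 100 uM, half-log steps, eight points, 0.5% DMSO vehicle; bidirectional fit relative to DMSO.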

[13] = read-out: growth arrest and DNA damage 45 (GADD45B), GADD45B (gene 4616); experiment: LTEA_HepaRG_GADD45B: Life Technologies and Expression Analysis (LTEA) Assay for growth arrest and DNA damage 45 (GADD45B) using HepaRG (AID 2283461)
In short: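 Differentiated human HepaRG cells in serum-free induction medium exposed 48 h in duplicate to eight concentrations, top 100 uM, half-log steps, 0.5% DMSO. GADD45B mRNA by TaqMan qRT-PCR, normalized to ACTB, GAPDH, POLR2A; bidirectional fit versus DMSO.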

[14] = read-out: ABC Transporter (ABCC3), ABCC3 (gene 8714); experiment: LTEA_HepaRG_ABCC3: Life Technologies and Expression Analysis (LTEA) Assay for ABC Transporter (ABCC3) using HepaRG (AID 2283462)
In short: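 Differentiated human HepaRG cells exposed 48 h in serum-free induction medium, 0.5% DMSO vehicle, 8-point half-log series to 100 uM in duplicate. ABCC3 mRNA by qRT-PCR, normalised to ACTB, GAPDH, POLR2A; bidirectional fit vs DMSO.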

[15] = read-out: ABC Transporter (ABCB11), ABCB11 (gene 8647); experiment: LTEA_HepaRG_ABCB11: Life Technologies and Expression Analysis (LTEA) Assay for ABC Transporter (ABCB11) using HepaRG (AID 2283463)
In short: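 ABCB11 transcript levels quantified by TaqMan qRT-PCR against three housekeeping genes after 48 h chemical exposure of HepaRG cultures. Concentrations up to 100 uM in half-log steps, 0.5% DMSO vehicle; both induction and suppression scored.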

[16] = read-out: ABC Transporter (ABCC2), ABCC2 (gene 1244); experiment: LTEA_HepaRG_ABCC2: Life Technologies and Expression Analysis (LTEA) Assay for ABC Transporter (ABCC2) using HepaRG (AID 2283464)
In short: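 Differentiated HepaRG cells in serum-free induction medium exposed 48 h to eight half-log concentrations up to 100 uM, 0.5% DMSO, in duplicate. ABCC2 mRNA measured by qRT-PCR (TaqMan, Fluidigm), normalized to ACTB, GAPDH and POLR2A. Fitted in both directions against DMSO.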

[17] = read-out: Broad substrate specificity ATP-binding cassette transporter ABCG2 (Homo sapiens) (UniProt Q9UNQ0); experiment: LTEA_HepaRG_ABCG2: Life Technologies and Expression Analysis (LTEA) Assay for ABC Transporter (ABCG2) using HepaRG (AID 2283465)
In short: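 ABCG2 transcript was quantified by TaqMan qRT-PCR against three housekeeping genes in HepaRG cells. Cells were treated in duplicate for 48 h across an 8-point half-log series up to 100 uM, with 0.5% DMSO vehicle. Gain or loss versus DMSO was fit.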

[18] = read-out: ATP-citrate lyase (ACLY), ACLY (gene 47); experiment: LTEA_HepaRG_ACLY: Life Technologies and Expression Analysis (LTEA) Assay for ATP-citrate lyase (ACLY) using HepaRG (AID 2283466)
In short: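 ACLY mRNA quantified by qRT-PCR on Fluidigm arrays against three housekeeping genes, after 48 h chemical treatment of HepaRG cells (top concentration 100 uM, half-log steps, 0.5% DMSO vehicle). Up- or down-regulation fitted relative to DMSO.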

[19] = read-out: Cyclin D2 (CCND2), CCND2 (gene 894); experiment: LTEA_HepaRG_CCND2: Life Technologies and Expression Analysis (LTEA) Assay for Cyclin D2 (CCND2) using HepaRG (AID 2283449)
In short: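 CCND2 transcript levels, quantified by qRT-PCR and normalised to three housekeeping genes, were fitted bidirectionally against 0.5% DMSO. HepaRG cultures were dosed 48 h in duplicate with an 8-point half-log series up to 100 uM.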

Measured: AC50

Sequence of Broad substrate specificity ATP-binding cassette transporter ABCG2 (Homo sapiens) (Q9UNQ0 whole entry, looked up): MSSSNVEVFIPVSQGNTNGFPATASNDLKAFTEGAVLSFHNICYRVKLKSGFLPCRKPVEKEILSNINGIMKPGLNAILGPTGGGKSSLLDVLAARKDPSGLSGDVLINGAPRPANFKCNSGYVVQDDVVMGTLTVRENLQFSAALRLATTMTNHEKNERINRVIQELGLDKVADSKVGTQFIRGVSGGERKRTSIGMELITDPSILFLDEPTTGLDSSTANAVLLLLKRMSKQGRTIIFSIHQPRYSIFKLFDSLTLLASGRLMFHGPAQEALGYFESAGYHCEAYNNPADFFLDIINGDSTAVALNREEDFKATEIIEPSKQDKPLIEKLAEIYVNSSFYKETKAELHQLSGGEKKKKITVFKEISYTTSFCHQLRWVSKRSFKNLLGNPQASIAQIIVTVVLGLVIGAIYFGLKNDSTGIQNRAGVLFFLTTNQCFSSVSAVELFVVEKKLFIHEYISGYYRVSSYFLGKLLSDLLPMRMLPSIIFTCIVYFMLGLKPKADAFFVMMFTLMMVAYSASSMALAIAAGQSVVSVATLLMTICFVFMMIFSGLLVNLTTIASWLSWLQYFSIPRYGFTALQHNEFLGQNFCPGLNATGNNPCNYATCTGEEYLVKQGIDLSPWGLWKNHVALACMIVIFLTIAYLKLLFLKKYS
Sequence of Fatty acid synthase (Homo sapiens) (P49327 whole entry, looked up): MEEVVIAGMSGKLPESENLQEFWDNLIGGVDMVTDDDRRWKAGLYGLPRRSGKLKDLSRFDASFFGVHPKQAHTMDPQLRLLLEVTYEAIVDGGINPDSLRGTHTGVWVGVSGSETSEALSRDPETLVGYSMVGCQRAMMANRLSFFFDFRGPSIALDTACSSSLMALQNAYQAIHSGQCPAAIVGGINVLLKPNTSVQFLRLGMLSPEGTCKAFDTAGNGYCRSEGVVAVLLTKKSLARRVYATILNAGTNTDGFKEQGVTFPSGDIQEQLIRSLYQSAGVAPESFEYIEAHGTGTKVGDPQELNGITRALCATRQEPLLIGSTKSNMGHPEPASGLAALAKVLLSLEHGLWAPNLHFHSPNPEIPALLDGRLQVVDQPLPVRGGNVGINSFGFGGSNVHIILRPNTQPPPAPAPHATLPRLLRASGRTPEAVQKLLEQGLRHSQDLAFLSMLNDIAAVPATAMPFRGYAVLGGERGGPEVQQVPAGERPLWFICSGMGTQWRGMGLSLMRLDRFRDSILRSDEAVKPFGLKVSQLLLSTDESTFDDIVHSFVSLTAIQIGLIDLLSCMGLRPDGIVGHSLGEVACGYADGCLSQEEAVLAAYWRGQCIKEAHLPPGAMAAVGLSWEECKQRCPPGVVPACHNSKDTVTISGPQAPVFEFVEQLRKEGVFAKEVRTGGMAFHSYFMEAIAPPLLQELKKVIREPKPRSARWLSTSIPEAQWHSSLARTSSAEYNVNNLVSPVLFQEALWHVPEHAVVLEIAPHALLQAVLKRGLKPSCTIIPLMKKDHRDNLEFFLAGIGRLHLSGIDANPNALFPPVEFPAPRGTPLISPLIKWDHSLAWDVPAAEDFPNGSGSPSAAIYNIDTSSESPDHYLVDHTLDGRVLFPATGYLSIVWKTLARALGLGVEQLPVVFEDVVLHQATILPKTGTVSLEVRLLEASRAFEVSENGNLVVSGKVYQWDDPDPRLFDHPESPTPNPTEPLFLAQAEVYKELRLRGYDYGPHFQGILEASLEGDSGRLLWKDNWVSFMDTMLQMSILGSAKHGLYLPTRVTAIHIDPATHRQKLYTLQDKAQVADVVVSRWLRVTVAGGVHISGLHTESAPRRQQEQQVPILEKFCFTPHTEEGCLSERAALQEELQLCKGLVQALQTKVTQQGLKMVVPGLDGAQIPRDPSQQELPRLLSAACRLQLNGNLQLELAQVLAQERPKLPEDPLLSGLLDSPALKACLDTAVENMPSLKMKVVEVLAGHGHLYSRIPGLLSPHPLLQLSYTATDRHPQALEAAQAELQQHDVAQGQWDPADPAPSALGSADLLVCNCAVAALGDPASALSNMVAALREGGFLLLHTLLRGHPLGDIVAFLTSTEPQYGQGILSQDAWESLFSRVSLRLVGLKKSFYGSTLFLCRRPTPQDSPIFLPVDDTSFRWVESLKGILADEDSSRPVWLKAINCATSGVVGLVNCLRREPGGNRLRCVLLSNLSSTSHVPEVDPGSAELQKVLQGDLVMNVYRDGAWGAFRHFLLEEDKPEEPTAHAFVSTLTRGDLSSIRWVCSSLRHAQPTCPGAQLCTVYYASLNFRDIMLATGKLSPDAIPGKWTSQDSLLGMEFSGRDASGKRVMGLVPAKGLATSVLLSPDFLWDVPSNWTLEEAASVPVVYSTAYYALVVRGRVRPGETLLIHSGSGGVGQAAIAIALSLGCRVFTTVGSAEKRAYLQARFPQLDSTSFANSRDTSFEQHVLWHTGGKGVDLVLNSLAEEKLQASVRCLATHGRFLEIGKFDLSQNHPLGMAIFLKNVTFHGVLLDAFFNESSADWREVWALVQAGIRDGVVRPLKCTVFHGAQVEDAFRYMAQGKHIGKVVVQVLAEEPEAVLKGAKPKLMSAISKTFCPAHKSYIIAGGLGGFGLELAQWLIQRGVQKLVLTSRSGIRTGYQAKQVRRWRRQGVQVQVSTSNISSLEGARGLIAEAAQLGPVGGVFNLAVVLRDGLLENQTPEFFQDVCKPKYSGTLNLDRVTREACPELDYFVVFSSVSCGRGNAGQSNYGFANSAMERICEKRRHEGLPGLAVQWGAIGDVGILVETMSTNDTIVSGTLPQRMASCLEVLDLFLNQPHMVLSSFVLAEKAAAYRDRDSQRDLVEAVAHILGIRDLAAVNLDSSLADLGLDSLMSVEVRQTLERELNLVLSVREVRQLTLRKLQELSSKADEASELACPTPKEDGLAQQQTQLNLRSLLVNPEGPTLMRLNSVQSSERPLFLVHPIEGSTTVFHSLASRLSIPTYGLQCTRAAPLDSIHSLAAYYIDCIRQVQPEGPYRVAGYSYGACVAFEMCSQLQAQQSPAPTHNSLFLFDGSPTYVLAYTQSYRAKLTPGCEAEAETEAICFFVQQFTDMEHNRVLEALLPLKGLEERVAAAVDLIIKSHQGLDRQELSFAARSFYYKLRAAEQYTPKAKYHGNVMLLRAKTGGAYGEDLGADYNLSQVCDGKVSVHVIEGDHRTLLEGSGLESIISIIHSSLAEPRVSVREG

CCC(=NOC/C=C/Cl)C1=C(O)CC(C2CCOCC2)CC1=O (stereo not given)
active: [4] 414 nM | [7] 50 µM
not listed: [19]
inactive: all other assays above

CCOP(=S)(OCC)Oc1cc(C)nc(C(C)C)n1
active: [7] 33 µM
not listed: [19]
inactive: all other assays above

C[N+]1(C)CCCCC1
active: [7] 50 µM
not listed: [11] | [13]
inactive: all other assays above

CCOP(=O)(OCC)Oc1cc(C)nc(C(C)C)n1
active: [7] 50.2 µM
not listed: [13] | [19]
inactive: all other assays above

CC(C)=CC1C(C(=O)OCN2C(=O)C3=C(CCCC3)C2=O)C1(C)C (stereo not given)
active: [7] 50 µM
not listed: [11] | [13] | [19]
inactive: all other assays above

CCOP(=S)(OCC)OC(Cl)C(Cl)(Cl)Cl (stereo not given)
active: [7] 74.3 µM
not listed: [11] | [13]
inactive: all other assays above

CCOP(=S)(OCC)SCCSCC
active: [12] 51.1 nM
not listed: [11] | [13]
inactive: all other assays above
